Where “and” joins values, the source holds several entries; their conditions need not be identical. Identical values can stand only once. Inconclusive results are not listed. A call without a number means that no potency is given here. More than one record can exist for a structure, and the calls need not agree. Calls of active or inactive are those of the source. Unless noted, calls come from the whole dose curve; as a rule, active = well fitted curve in the direction sought with a large enough effect in the repeat runs; inconclusive = weak or mixed curves; inactive = no such curve, though single readings can be large; an effect the other way counts as inactive or inconclusive.
Columns and labels:
[1] = qHTS assay to identify aromatase inhibitors - cell viability counter screen (AID 743084);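 note: cells stimulated with testosterone during compound exposure; nearly all actives have a fitted effect of over 55% in size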; note: potency is the fitted concentration of half-maximal effect
[2] = qHTS assay to identify small molecule that activate the aryl hydrocarbon receptor (AhR) signaling pathway - cell viability counter screen (AID 743086); note: nearly all actives have a fitted effect of over 45% in size; note: potency is the fitted concentration of half-maximal effect;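 for viability change, negative = cytotoxic: HepG2 liver cells carrying the AhR DRE luciferase reporter; series mostly up to about 70 µM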
Method in brief: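 HepG2-AhR-luc (HG2L7.5c1) cells, 4000/well, were preincubated 5 h at 37C, exposed to compound in qHTS format for 24 hr at 37C, then given CellTiter-Fluor for 30 min; viability was read as fluorescence in the reporter wells.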

[3] = target: Peroxisome proliferator-activated receptor gamma (Homo sapiens) (UniProt P37231); assay: qHTS assay to identify small molecule agonists of the peroxisome proliferator-activated receptor gamma (PPARg) signaling pathway (AID 743094; active = well fitted activation curve with a large enough effect in the signal ratio in the repeat runs, not every such curve was filed as active; the % refers to the signal ratio; note: potency is the fitted concentration of half-maximal effect)
Method in brief: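 Cell-based bla reporter, HEK293H background, PPARg-driven UAS. Pre-incubation 5 h, 37C, 5% CO2. Compound 17 h, 37C. Substrate 1 h RT; fluorescence.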

[4] = qHTS assay to identify small molecule antagonists of the peroxisome proliferator-activated receptor gamma (PPARg) signaling pathway - cell viability counter screen (AID 743194); note: nearly all actives have a fitted effect of over 55% in size; note: potency is the fitted concentration of half-maximal effect
Method in brief: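 PPARg-UAS-bla HEK293H cells were plated, rested 5 h at 37 C, then treated with compounds plus rosiglitazone (50 nM final) for 17 h at 37 C; viability was then read by CellTiter-Glo luminescence after 30 min at room temperature.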

[5] = qHTS assay for small molecule agonists of the antioxidant response element (ARE) signaling pathway (AID 743202; active = well fitted activation curve with a large enough effect in the signal ratio in the repeat runs, not every such curve was filed as active; the % refers to the signal ratio; note: potency is the fitted concentration of half-maximal effect)
Method in brief: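 Following a 16 h, 37 C exposure of reporter HepG2 cells (ARE-driven beta-lactamase, 2,000 cells/well) to compounds, FRET substrate was applied for 2 h at room temperature and fluorescence intensity recorded.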

[6] = qHTS assay for small molecule agonists of the antioxidant response element (ARE) signaling pathway - cell viability counter screen (AID 743203; calls by dose curve; note: nearly all actives have a fitted effect of over 55% in size; note: potency is the fitted concentration of half-maximal effect)
Method in brief: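 Measured in the same wells as the beta-lactamase ARE reporter, this read-out is CellTiter-Glo luminescence from HepG2 ARE-bla cells given compounds for 16 hrs.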

[7] = qHTS assay for small molecule activators of the heat shock response signaling pathway (AID 743210; active = well fitted activation curve with a large enough effect in the signal ratio in the repeat runs, with a control signal flat, not every such curve was filed as active; the % refers to the signal ratio; note: potency is the fitted concentration of half-maximal effect; for activation: series mostly up to about 63 µM)
Method in brief: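 Heat shock element–beta-lactamase HeLa reporter cells; qHTS with compounds for 5 h at 37 C; detection by FRET substrate fluorescence after 2.5 h at RT.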

[8] = target: Peroxisome proliferator-activated receptor gamma (Homo sapiens) (UniProt P37231); assay: qHTS assay to identify small molecule antagonists of the peroxisome proliferator-activated receptor gamma (PPARg) signaling pathway (AID 743191; calls by dose curve; note: nearly all actives have a fitted effect of over 30% in size; note: potency is the fitted concentration of half-maximal effect; for ratio activity, negative = inhibition: series mostly up to about 63 µM)
Method in brief: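 GeneBLAzer PPARg UAS-bla HEK293H cells carrying a UAS-driven beta-lactamase reporter were plated at 3000 cells/well, preincubated 5 h at 37C, then given compound for 17 h at 37C; LiveBLAzer B/G FRET substrate was read after 1 h at room temperature.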

[9] = qHTS assay for small molecule activators of the heat shock response signaling pathway - cell viability counter screen (AID 743209); note: nearly all actives have a fitted effect of over 50% in size; note: potency is the fitted concentration of half-maximal effect
Method in brief: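 Same-well multiplex: after 2.5 h room-temperature incubation with LiveBLAzer B/G substrate and fluorescence reading, CellTiter-Glo reagent was added to HSE-bla HeLa cells that had received compound for 5 h at 37 C; luminescence read after 30 min.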

[10] = target: Aryl hydrocarbon receptor (Homo sapiens) (UniProt P35869); assay: qHTS assay to identify small molecule that activate the aryl hydrocarbon receptor (AhR) signaling pathway (AID 743085);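 note: HG2L7.5c1 human HepG2 liver cells with stably integrated DRE-driven firefly reporter; series mostly up to about 70 µM; nearly all actives have a fitted effect of over 15% in size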
Method in brief: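 Compounds were tested in HepG2 hepatocellular carcinoma cells harbouring a stably integrated luciferase gene under control of 20 DREs. Increased reporter signal after 24 h treatment at 37C was taken as AhR activation.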

Peroxisome proliferator-activated receptor gamma (Homo sapiens), sequence (P37231 whole entry, looked up): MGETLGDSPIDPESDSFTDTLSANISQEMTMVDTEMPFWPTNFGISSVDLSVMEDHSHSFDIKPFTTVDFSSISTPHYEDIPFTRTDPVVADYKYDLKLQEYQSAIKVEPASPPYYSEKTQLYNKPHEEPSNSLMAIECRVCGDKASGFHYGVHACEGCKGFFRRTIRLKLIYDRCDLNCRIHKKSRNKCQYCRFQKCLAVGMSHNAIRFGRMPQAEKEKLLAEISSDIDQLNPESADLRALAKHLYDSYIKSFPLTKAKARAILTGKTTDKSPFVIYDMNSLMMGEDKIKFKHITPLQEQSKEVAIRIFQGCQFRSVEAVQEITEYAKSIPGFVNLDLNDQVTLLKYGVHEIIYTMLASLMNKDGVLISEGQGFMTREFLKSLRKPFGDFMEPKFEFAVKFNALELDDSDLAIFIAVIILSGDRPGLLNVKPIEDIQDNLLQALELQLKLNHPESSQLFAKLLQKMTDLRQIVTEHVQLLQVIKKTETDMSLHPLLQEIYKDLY
Aryl hydrocarbon receptor (Homo sapiens), sequence (P35869 whole entry, looked up): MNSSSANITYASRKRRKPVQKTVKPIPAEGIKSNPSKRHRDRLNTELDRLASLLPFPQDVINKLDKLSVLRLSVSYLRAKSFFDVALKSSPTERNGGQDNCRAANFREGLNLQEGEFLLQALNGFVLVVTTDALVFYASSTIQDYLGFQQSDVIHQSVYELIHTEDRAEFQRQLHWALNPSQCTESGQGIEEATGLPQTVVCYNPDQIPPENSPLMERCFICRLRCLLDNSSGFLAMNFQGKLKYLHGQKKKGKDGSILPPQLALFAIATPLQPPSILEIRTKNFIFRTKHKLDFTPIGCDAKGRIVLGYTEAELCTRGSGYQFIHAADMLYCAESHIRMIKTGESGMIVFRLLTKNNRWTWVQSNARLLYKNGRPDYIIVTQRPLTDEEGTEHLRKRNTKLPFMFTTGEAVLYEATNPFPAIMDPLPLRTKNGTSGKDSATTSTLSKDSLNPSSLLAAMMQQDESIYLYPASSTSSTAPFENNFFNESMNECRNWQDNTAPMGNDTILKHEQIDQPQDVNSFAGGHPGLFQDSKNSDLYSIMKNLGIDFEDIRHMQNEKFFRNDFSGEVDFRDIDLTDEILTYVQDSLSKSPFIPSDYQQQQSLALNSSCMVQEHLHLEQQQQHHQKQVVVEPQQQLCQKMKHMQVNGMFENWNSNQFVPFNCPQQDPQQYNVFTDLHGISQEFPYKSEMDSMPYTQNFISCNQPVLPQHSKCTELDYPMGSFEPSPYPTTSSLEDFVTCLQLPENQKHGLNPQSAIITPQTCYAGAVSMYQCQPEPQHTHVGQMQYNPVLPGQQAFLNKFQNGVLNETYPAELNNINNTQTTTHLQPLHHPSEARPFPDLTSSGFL

Row | SMILES | Potency [1] | Potency [2] | Potency [3] | Potency [4] | Potency [5] | Potency [6] | Potency [7] | Potency [8] | Potency [9] | ratio activity, negative = inhibition [8] | activity change, negative = cytotoxicity [4] | viability change, negative = cytotoxic [6] | activation [7] | Potency [10]
1 | CC[C@@H](N)CO | inactive | inactive | inactive | inactive | inactive | inactive | inactive |  |  |  |  |  |  | 
2 | COc1nc(C)nc(Cl)c1NC1=NCCN1 | inactive | inactive | inactive | inactive | inactive | inactive | inactive | inactive |  |  |  |  |  | 
3 | O=Nc1ccc(Nc2ccccc2)cc1 | 27.4 µM (active) | inactive | 15.5 µM (active) | 19.6 µM (active) and 43.6 µM (active) | 3.06 µM (active) | inactive |  |  | 34.7 µM (active) |  |  |  |  | 
4 | NC(N)=Nc1nc(CSCC/C(N)=N/S(N)(=O)=O)cs1 | inactive | inactive | inactive | inactive | inactive | inactive | inactive | inactive | inactive |  |  |  |  | 
5 | c1ccc2c(c1)CCCC2C1=NCCN1 (stereo unspecified) | inactive | inactive | inactive | inactive | inactive | inactive | inactive | inactive | inactive |  |  |  |  | 
6 | CC1=CC(=O)c2ccccc2C1=O | inactive and 24.3 µM (active) | inactive | inactive | 11 µM (active) and 26.6 µM (active) | 9.44 µM (active) | 24.3 µM (active) and 29.8 µM (active) |  |  | 15.5 µM (active) and 2.66 µM (active) |  |  |  |  | 
7 | O=C(O[C@@H]1Cc2c(O)cc(O)cc2O[C@@H]1c1cc(O)c(O)c(O)c1)c1cc(O)c(O)c(O)c1 | 30.7 µM (active) and 46.8 µM (active) | 34.4 µM (active) and 41.7 µM (active) | inactive | inactive |  | inactive | inactive |  | inactive |  |  |  |  | 
8 | NC(Cc1ccc(Cl)cc1)C(=O)O (stereo unspecified) | inactive | inactive | inactive |  |  |  |  |  |  | -10.6% [at 0.55 µM] (inactive) | 2.82% [at 0.55 µM] (inactive) | 0.376% [at 0.756 µM] (inactive) | 1.36% [at 0.55 µM] (inactive) | 
9 | O=C(O)CP(=O)(O)O | inactive | inactive | inactive | inactive | inactive | inactive | inactive | inactive | inactive |  |  |  |  | 
10 | Nc1nc2ccccc2[nH]1 | inactive | inactive | inactive | inactive | inactive | inactive | inactive | inactive | inactive |  |  |  |  | 
11 | CN(C)c1ccc2nc3ccc(=[N+](C)C)cc-3sc2c1 | 23.7 µM (active) and 13.1 µM (active) | 9.44 µM (active) and 16.6 µM (active) and 27.3 µM (active) | inactive | inactive |  | 11.7 µM (active) and 9.69 µM (active) and 11.9 µM (active) |  | 43.6 µM (active) and inactive | inactive and 54.9 µM (active) |  |  |  |  | 
12 | Nc1cc(S(=O)(=O)O)cc2cc(S(=O)(=O)O)cc(O)c12 | inactive | inactive | inactive | inactive | inactive | inactive |  | inactive | inactive |  |  |  |  | 
13 | CC(C)(C)NCC(O)c1cc(O)cc(O)c1 (stereo unspecified) | inactive | inactive | inactive | inactive | inactive | inactive | inactive |  | inactive |  |  |  |  | 
14 | O=Cc1ccc(Cl)cc1 | inactive | inactive | inactive | inactive | inactive | inactive | inactive | inactive | inactive |  |  |  |  | 
15 | CCCCCCCCCCCCCCCCCl | inactive | inactive | inactive | inactive | inactive | inactive | inactive | inactive | inactive |  |  |  |  | 
16 | Nc1ccc(O)cc1 | 54.5 µM (active) and 31.8 µM (active) | 54.5 µM (active) and 50.4 µM (active) | inactive | inactive | 29.8 µM (active) | 12.7 µM (active) and inactive | inactive | inactive | 25.5 µM (active) and inactive |  |  |  |  | 
17 | CCc1ccc(C(c2ccc(CC)cc2)C(Cl)Cl)cc1 | inactive | inactive | inactive | inactive | inactive | inactive | inactive | inactive | inactive |  |  |  |  | 
18 | CCCCOCCOC(=O)c1ccccc1C(=O)OCCOCCCC | inactive | inactive | inactive | inactive | inactive | inactive |  | inactive | inactive |  |  |  |  | 
19 | CCN(CC)CCOc1ccc(/C(=C(\Cl)c2ccccc2)c2ccccc2)cc1 | inactive and 27.9 µM (active) |  |  | 17.7 µM (active) |  | 15.7 µM (active) and 29.8 µM (active) |  |  | 39.7 µM (active) and 29.8 µM (active) |  |  |  |  | inactive
20 | O=c1n(CC2CO2)c(=O)n(CC2CO2)c(=O)n1CC1CO1 (stereo unspecified) | inactive and 34.2 µM (active) | inactive |  | inactive | 4.33 µM (active) | inactive | 35.8 µM (active) and 43.6 µM (active) |  | inactive |  |  |  |  | 
21 | CCCCCCC(O)CCCCCCCCCCC(=O)O (stereo unspecified) | inactive | inactive |  | 21.9 µM (active) |  |  | inactive |  | inactive |  |  |  |  | 
22 | O=C(O)CCc1ccccc1 |  | inactive |  | inactive | inactive |  | inactive |  | inactive |  |  |  |  | 
23 | O=C1CC2(CCCC2)CC(=O)N1CCCCN1CCN(c2ncccn2)CC1 |  | inactive |  | inactive | 27.3 µM (active) | inactive | inactive |  | inactive |  |  |  |  | 
24 | CO[Si](OC)(OC)c1ccccc1 | inactive | inactive | inactive | inactive |  | inactive | inactive |  |  |  |  |  |  | 
25 | c1ccc2c(c1)-c1cccc3c1c-2cc1ccccc13 | inactive | inactive |  | inactive | 1.34 µM (active) | inactive |  |  | inactive |  |  |  |  | 
26 | BrC1CCC(Br)C(Br)CCC(Br)C(Br)CCC1Br (stereo unspecified) |  | inactive | inactive | 16.5 µM (active) |  |  |  |  | inactive |  |  |  |  | 
27 | Cc1cccc2n[nH]nc12 |  | inactive |  | inactive | inactive | inactive | inactive |  | inactive |  |  |  |  | 

— PubChem BioAssay (Tox21)
